Unmarked numbers belong to inactive results.
Test system: Vero E6 infected with SARS-CoV-2
Experiment: inhibition of SARS-CoV-2 cytopathic effect; higher = more antiviral protection, active = above 15
Conditions: 48 h

Row | SMILES | inhibition of SARS-CoV-2 cytopathic effect (1 nM) | inhibition of SARS-CoV-2 cytopathic effect (8.33 nM) | inhibition of SARS-CoV-2 cytopathic effect (100 nM) | inhibition of SARS-CoV-2 cytopathic effect (833.33 nM) | inhibition of SARS-CoV-2 cytopathic effect (10000 nM)
1 | CC(=O)N1CCN(CCOc2ccc(C3CCN(C4=Nn5c(nnc5C(F)(F)F)CC4)CC3)cc2)CC1 | 0.09% | 1.43% | 0.26% | 1.65% | 1.88%
2 | OCCN1CCN(CCCN2c3ccccc3C=Cc3ccccc32)CC1 [opipramol] | 2.92% | 1.37% | 1.62% | -1.41% | -3.08%
3 | O=c1[nH]c2ccc(Cl)cc2c(N[C@@H]2CN3CCC2CC3)c1-c1nc2ccccc2[nH]1 | 0.01% | 0.79% | -0.9% | -5.44% | -15.4%
4 | CC(C)c1nc(N(C)S(C)(=O)=O)nc(-c2ccc(F)cc2)c1/C=C/[C@@H](O)C[C@@H](O)CC(=O)O [rosuvastatin] | -0.46% | 0.22% | -2.09% | -3.33% | -2.75%
5 | CC(=O)N1CCC[C@H]1C(=O)N[C@@H](Cc1cnc[nH]1)C(=O)N[C@@H](CO)C(=O)N[C@@H](CS)C(=O)N[C@@H](CC(N)=O)C(N)=O | 1.06% | 0.67% | 2.55% | 2.87% | 3.86%
6 | O=C(COc1ccc(C(=O)c2ccccc2)cc1)NC1CCN(Cc2ccccc2)CC1 [adiporon] | -2.19% | -0.76% | 0.29% | 0.19% | -1.05%
7 | CO[C@@]1(NC(=O)CSCC#N)C(=O)N2C(C(=O)O)=C(CSc3nnnn3C)CS[C@@H]21 [cefmetazole] | 1.84% | 1.39% | 1.15% | 2.93% | 2.49%
8 | O=C1c2c(O)cc(O)cc2O[C@H](c2cc(O)c(O)c(O)c2)[C@H]1O [dihydromyricetin] | 2.39% | 3.54% | 1.66% | 1.69% | -1.52%
9 | Cc1cc(Nc2nc(N[C@@H](C)c3ccc(F)cc3)c(C#N)cc2F)n[nH]1 | 0.59% | 0.82% | -1.14% | -3.33% | -13%
10 | COc1ccc(NS(=O)(=O)c2ccc(I)cc2)cc1N1CCN(C)CC1 | 0.59% | -5.4% | 0.99% | 0.95% | -1.3%
11 | CCOC(=O)c1ncc2[nH]c3ccc(OCc4ccccc4)cc3c2c1COC | 2.48% | 0.26% | 0.32% | 2.46% | -5.3%
12 | CN1C[C@@H]2CN(c3ccc(-c4ccccc4)nn3)C[C@@H]2C1 | 1.02% | -1.9% | 0.67% | 0.54% | -3.37%
13 | CN(C)CCn1cc(S(=O)(=O)c2cccc(F)c2)c2cccnc21 | 5.3% | 5.65% | 1.09% | -1.84% | -1.97%
14 | CC(C)(C)CC(=O)Nc1c(F)cc(C(=O)/N=c2\sccn2COP(=O)(O)O)cc1F | 0.06% | -0.74% | -3.11% | -0.94% | 2.91%
15 | CCC1(c2c[nH]cn2)Cc2ccccc2C1 [atipamezole] | 0.76% | 2.54% | 0.58% | 2.4% | 1.28%
16 | CC(C)C[C@H](CN)CC(=O)O | -2.46% | -1.59% | -0.55% | -0.08% | 0.02%
17 | CC(C)c1onc(-c2c(Cl)cccc2Cl)c1COc1ccc(/C=C/c2cccc(C(=O)O)c2)c(Cl)c1 | 0.86% | 0.15% | -0.17% | 0.5% | 0.01%
18 | O=C1c2c(O)ccc(O)c2C(=O)c2c(NCCNCCO)ccc(NCCNCCO)c21 [mitoxantrone] | 0.83% | 0.03% | -2.74% | -4.43% | -11.1%
19 | CCC1(CC)C(=O)NC(=O)N(C)C1=O [metharbital] | 0.2% | 2.59% | 1.14% | 0.78% | 2.66%

Row | SMILES | inhibition of SARS-CoV-2 cytopathic effect (1 nM) | inhibition of SARS-CoV-2 cytopathic effect (8.33 nM) | inhibition of SARS-CoV-2 cytopathic effect (100 nM) | inhibition of SARS-CoV-2 cytopathic effect (833.33 nM) | inhibition of SARS-CoV-2 cytopathic effect (10000 nM)
20 | COc1cc2nccc(Oc3ccc(NC(=O)NC4CC4)c(Cl)c3)c2cc1C(N)=O [lenvatinib] | -1.78% | -0.25% | -0.32% | -0.03% | 8.44%
21 | CCCC(=O)Nc1ncnc2c1ncn2[C@@H]1O[C@@H]2COP(=O)(O)O[C@H]2[C@H]1OC(=O)CCC [bucladesine] | -1.3% | -3.37% | -2.82% | 0.58% | 1.04%
22 | Cn1cnnc1Sc1c([N+](=O)[O-])ncn1C | 3.11% | 1.9% | 2.13% | 5% | 2.84%
23 | Cc1ccc(NC(=O)c2ccc(CN3CCN(C)CC3)cc2)cc1Nc1nc(-c2cccnc2)cs1 [masitinib] | 1.41% | 0.48% | 1.05% | 1.93% | 44.8% (active)
24 | C=C[C@H]1CN2CC[C@H]1C[C@@H]2[C@@H](O)c1ccnc2ccc(OC)cc12 [quinidine] | -8.54% | -5.1% | -8.19% | -4.54% | -4.21%
25 | NNc1nncc2ccccc12 [hydralazine] | 0.09% | 0.28% | -1.28% | -0.12% | 0.87%
26 | CC[C@H](C)[C@H](N)C1=N[C@H](C(=O)N[C@@H](CC(C)C)C(=O)N[C@H](CCC(=O)[O-])C(=O)N[C@H](C(=O)N[C@H]2CCCCNC(=O)[C@H](CC(N)=O)NC(=O)[C@@H](CC(=O)[O-])NC(=O)[C@H](Cc3cnc[nH]3)NC(=O)[C@@H](Cc3ccccc3)NC(=O)[C@H]([C@@H](C)CC)NC(=O)[C@@H](CCCN)NC2=O)[C@@H](C)CC)CS1.[Zn+2] [bacitracin-zinc] | 1.46% | 1.2% | 2.85% | -0.14% | 0.15%
27 | O=C1NC(=O)c2c1c1c3ccccc3n3c1c1c2c2ccccc2n1C1CCC3O1 | 0.12% | 2.27% | -1.21% | 4.22% | 8.57%
28 | CCCCN(CC)c1nc(C)nc2c1c(C)c(C)n2-c1c(C)cc(C)cc1C [antalarmin] | -0.13% | -2.86% | 1.21% | -0.62% | 2%
29 | Oc1c(Cl)cc(Cl)c2cccnc12 [chloroxine] | 2.69% | 2.44% | 1.43% | -0.59% | -0.15%
30 | COc1ccccc1Oc1c(NS(=O)(=O)c2ccc(C(C)(C)C)cc2)nc(-c2ncccn2)nc1OCCO [bosentan] | -0.62% | 1.39% | 1.79% | -3.3% | -1.84%
31 | Cc1nc(=O)c2cc(CN(C)c3ccc(C(=O)N[C@@H](CCC(=O)O)C(=O)O)s3)ccc2[nH]1 [raltitrexed] | -0.77% | 5.47% | 1.2% | -4.47% | -1.82%
32 | CCOP(=S)(OCC)Oc1nc(Cl)c(Cl)cc1Cl [chlorpyrifos] | 0.53% | 2.45% | -0.67% | 0.54% | -4.79%
33 | O=C(O)Cc1ccc(OCc2ccccc2)c(Cl)c1 [benzofenac] | -0.05% | 4.15% | 1.74% | 1.88% | 0.27%
34 | CCCCCCCCCCCCCCCC[n+]1ccn(Cc2ccccc2)c1C | -1.36% | 0.51% | 0.65% | -4.4% | -20.9%
35 | Cc1nc(C)c(C)nc1C [chuanxiongzine] | 2.81% | 0.85% | 2.51% | 5.75% | 1.87%
36 | CC[C@]1(O)C[C@H]2CN(CCc3c([nH]c4ccccc34)[C@@](C(=O)OC)(c3cc4c(cc3OC)N(C=O)[C@H]3[C@@](O)(C(=O)OC)[C@H](OC(C)=O)[C@]5(CC)C=CCN6CC[C@]43[C@@H]65)C2)C1 [Vincristine (sulfate)] | -1.47% | -1.12% | 0.94% | 0.14% | -0.29%
37 | CC(C)C(=O)OC[C@H]1O[C@@H](n2ccc(N)nc2=O)[C@](C)(F)[C@@H]1OC(=O)C(C)C [mericitabine] | -0.35% | -2.22% | 2.05% | -0.85% | 1.88%
38 | CC[C@H]1OC(=O)[C@H](C)C(=O)[C@H](C)[C@@H](O[C@@H]2O[C@H](C)C[C@H](N(C)C)[C@H]2O)[C@](C)(OC)C[C@@H](C)C(=O)[C@H](C)[C@H]2N(CCCCn3cnc(-c4cccnc4)c3)C(=O)O[C@]12C [telithromycin] | -2.13% | -0.46% | -1.7% | 0.65% | -0.07%
